High-throughput results as filed in PubChem BioAssay.
Most compounds without a hit are left out; they make up all but 9.3% or so of the library.
SMN2 splice enh = qHTS Assay for Enhancers of SMN2 Splice Variant Expression; 210,000 compounds, 2.8% hits; Potency, µM (highest dose often 46.1 µM), without a hit: at the top dose activity change, positive = activation, hits mostly activators; AID 1458, 2008; HEK293 SMN2-luciferase splicing reporter, luminescence, 30-36 h; further: % of control where 0% means no effect; nearly all actives have a fitted effect of over 55% in size
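HEK293 cells carry an SMN2 […]–luciferase reporter in which exon 7 inclusion puts luciferase in frame. Cells were plated 10-12 h before compound addition, then incubated 30-36 h at 37C. ONE-Glo luminescence was read; sodium butyrate at 4.5 mM final served as control.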
ELG1 genotoxic = qHTS screen for small molecules that induce genotoxicity in human embryonic kidney (HEK293T) cells expressing luciferase-tagged ELG1. HEK293T ELG1-luciferase reporter, luminescence, 16 h. Potency, µM (doses to about 46 µM), for the others: at the highest dose activity change, positive = activation, hits mostly activators. 330,000 compounds, 1.3% hits. AID 504466, 2011; further: % of control where 0% means no effect; nearly all actives have a fitted effect of over 60% in size
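HEK293T cells expressing luciferase-tagged ELG1 were treated with compound or DMSO for 16 hr at 37°C. Luciferase activity was then read after 30 min with ONE-Glo at room temperature; rising signal flags genetic stress.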
Rab9 promoter act = qHTS Assay for Rab9 Promoter Activators; Huh7 Rab9 promoter-luciferase reporter, luminescence, 24 h; Potency, µM (series often up to 9.22 µM), without a hit: at the highest dose activation, negative = inhibition, hits mostly activators; 320,000 compounds, 2.8% hits; AID 485297, 2010; further: % of control where 0% means no effect; nearly all actives have a fitted effect of over 60% in size
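Luminescence from Amplite-detected luciferase (10 minutes, ambient) reports Rab9 promoter activation. Before that, stable Rab9-luciferase Huh7 cells (1500/well, reduced-serum OP-MEM I plus 10% FBS) were exposed to compound for 24 hours at 37C.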
NPC1 prom act = qHTS Assay for NPC1 Promoter Activators | Huh7 NPC1 promoter luciferase reporter, 24 h | Potency, µM (series often up to 9.22 µM), for inactives: at the highest dose activation, hits mostly activators | 320,000 compounds, 2.4% hits | AID 485313, 2010; further: % of control where 0% means no effect; nearly all actives have a fitted effect of over 60% in size
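Cells: Huh7 expressing luciferase under the NPC1 promoter, 1500/well. Seeded 2 h, compound added, incubated 24 h at 37 °C. Luciferase reagent, 10 min ambient, then luminescence.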
ELG1 DNA repair = qHTS screen for small molecules that inhibit ELG1-dependent DNA repair in human embryonic kidney (HEK293T) cells expressing luciferase-tagged ELG1 | Potency, µM (doses to about 46.1 µM), inactives show top-dose activity change, negative = inhibition, hits mostly inhibitors | HEK293T ELG1-luciferase reporter, luminescence, 16 h; DNA damage induced by 5-fluorouridine | 330,000 compounds, 2.3% hits; further: on the % scale 0 is the no-effect control and ±100 the full control effect; nearly all actives have a fitted effect of over 55% in size
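Reporter activity after DNA damage by 5-fluorouridine is monitored. Compound-treated cells incubate 16 hr at 37 °C, then ONE-Glo is added for 30 min before luminescence reading.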
FLuc modulator = qHTS profiling assay for firefly luciferase inhibitor/activator using purifed enzyme and Km concentrations of substrates (counterscreen for miR-21 project); Luciferin 4-monooxygenase (Photinus pyralis), P08659; purified FLuc, Km substrates, luminescence inhibition; Potency, µM (series often up to 57.5 µM), for inactives: at the highest dose activity change, negative = inhibition, most hits filed as inhibitors; 360,000 compounds, 6.9% hits;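 further: plate controls were vehicle for no effect and reference inhibitor for full effect; nearly all actives have a fitted effect of over 55% in size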
Target sequence (P08659 whole entry, looked up): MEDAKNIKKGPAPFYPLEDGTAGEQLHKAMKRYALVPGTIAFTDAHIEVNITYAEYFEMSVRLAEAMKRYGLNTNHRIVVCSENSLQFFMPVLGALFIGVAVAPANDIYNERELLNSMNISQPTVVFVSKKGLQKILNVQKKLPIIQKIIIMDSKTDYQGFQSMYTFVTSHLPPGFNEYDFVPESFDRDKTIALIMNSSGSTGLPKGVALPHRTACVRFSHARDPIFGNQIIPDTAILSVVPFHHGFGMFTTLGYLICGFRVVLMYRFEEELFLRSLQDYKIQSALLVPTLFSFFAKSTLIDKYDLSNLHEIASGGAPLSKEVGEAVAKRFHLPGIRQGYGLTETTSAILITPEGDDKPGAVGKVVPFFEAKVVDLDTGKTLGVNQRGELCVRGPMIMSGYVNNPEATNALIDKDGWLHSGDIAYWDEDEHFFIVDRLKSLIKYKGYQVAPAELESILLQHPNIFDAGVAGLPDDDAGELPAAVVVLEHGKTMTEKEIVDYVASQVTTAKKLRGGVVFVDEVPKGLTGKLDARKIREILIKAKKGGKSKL
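Purified P. pyralis luciferase, 10 nM final, with Km-level 10 uM D-luciferin and 10 uM ATP in 50 mM Tris acetate pH 7.5, 10 mM Mg acetate, 0.01% Tween-20, 0.05% BSA; 6-point qHTS titration about 60 µM downward; luminescence read.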
An asterisk follows results filed as active; ? = inconclusive; . = not tested or not shown; [ ] = dose if it differs, or a comment. The call rests on the fitted dose curve; in most records, active means well fitted curve in the direction sought with a large enough effect; inconclusive means small, poorly fitted or top-dose-only effect, or another doubt; inactive means no such curve, though single readings can be large; an effect the other way counts as inactive or inconclusive. Potency means the concentration at half of the fitted maximal effect.

SMILES	SMN2 splice enh	ELG1 genotoxic	Rab9 promoter act	NPC1 prom act	ELG1 DNA repair	FLuc modulator
CCC(=NCc1ccco1)c1c(O)n(C)c(=O)n(C)c1=O	.	-2.2%	-2.3%	-0.2%	-14.6%	-2.5%
Cn1nccc1C(=O)N1CCC2(CC1)OCCO2	.	3.0%	-0.2%	3.3%	0.6%	1.1%
Cc1cc(N2CCCCC2)nc2ccc(NC(=O)CCC(=O)N3CCN(c4cccc(Cl)c4)CC3)cc12	-12.9%	.	.	.	.	?
CC(C)Oc1cccc(C(=O)C2CCCN(Cc3ccon3)C2)c1 (stereo not given)	.	-4.5%	20.7%	2.7%	12.8%	-17.1%
Cc1ccc(C(=O)NC2CC3CCC(C2)N3)cc1 (stereo not given)	23.3%	-1.6%	-4.1%	-3.5%	6.7%	-1.6%
Nc1c(C(=O)OCc2ccccc2)c2nc3ccccc3nc2n1Cc1cccs1	-14.2%	-9.4%	-4.9%	-0.5%	20.6µM*	0.4%
Cc1cc(N2CCOCC2)nc2ccc(NC(=O)CCC(=O)N3CCC4(CC3)OCCO4)cc12	.	12.4%	18.9%	25.9%	?	15.1µM*
Cc1nc2ccc(NC(=O)c3ccc(Cl)s3)cc2s1	14.1µM*	9.2µM*	1.58µM*	3.16µM*	?	?
CNC(=O)Oc1ccc(-c2cn3cc(Cl)ccc3n2)cc1	5.01µM*	?	0.631µM*	0.891µM*	?	1.07µM*
COc1ccc(CNCCc2c(C)[nH]c3ccc(OC(F)(F)F)cc23)c(OC)c1	.	-4.6%	-28.4%	-24.8%	1.03µM*	-1.2%
Cc1nn(CC(C)C)c(Cl)c1C(=O)NC1CCC(C)CC1 (stereo not given)	.	9.2µM*	3.98µM*	2.24µM*	?	8.49µM*
CCN(CC)c1ccc(/C=C2/C(=O)NC(=O)N(CC3CCCO3)C2=O)cc1 (stereo not given)	-6.2%	7.1%	8.0%	-0.3%	11.3%	16.9µM*
O=C(Oc1ccccc1)N1CCC2(CC1)CN(Cc1ccncc1)C2	-20.4%	.	.	.	.	.
CN1Cc2c(ccc3c2OCO3)[C@@H]2[C@@H](O)Cc3cc4c(cc3[C@@H]21)OCO4	-11.3%[20.6 µM]	.	.	.	.	.
Cc1cc(=O)oc2cc(OCC(=O)N3C[C@H]4C[C@@H](C3)c3cccc(=O)n3C4)c(Cl)cc12	.	5.5%	0.2%	-4.2%	?	2.0%
CCCCCCOc1ccc(CN2CCN(C)CC2)cc1	-2.8%	5.8µM*	?	?	?	6.75µM*
Cc1ccc(C(C)C)c(OCC(=O)N2CCN(Cc3nc4cc([N+](=O)[O-])ccc4n3C)CC2)c1	-50.8%	-14.2%	-12.1%	-0.5%	20.6µM*	-1.6%
COc1cccc(NC(=O)CCc2nc(-c3ccc(C(C)(C)C)cc3)no2)c1	-72.3%	.	.	.	.	2.69µM*
C[C@@H]1C2C[C@@]34COC(=O)C3=CC=C[C@H]4[C@@]13C[C@H](c1ccoc1)O[C@@H]3O2	-22.7%	-1.5%	5.9%	3.5%	-2.4%	4.2%
c1ccc2c(CN3CCCCCC3)c[nH]c2c1	.	?	?	25.4%	?	16.9µM*
C#C[C@]1(O)CCC2C3CCC4=C/C(=N/OCC(=O)NC(C)C(=O)NC(CCSC)C(=O)O)CC[C@]4(C)C3CC[C@@]21C (stereo not given in full)	.	-0.1%	-0.3%	-0.3%	8.2µM*	3.6%
CCc1ccccc1NC(=O)CN1CCN(C(=O)COc2ccccc2C#N)CC1	.	-2.2%	3.9%	-8.9%	?	0.5%
CCC(C)NC(=O)c1c(N)n(CCCOC)c2nc3ccccc3nc12 (stereo not given)	-7.2%	-2.3%	-5.4%	-1.4%	16.4µM*	-0.4%
CCC(=O)c1ccc(OCC(=O)N2CCN(CC(=O)Nc3ccccc3C(F)(F)F)CC2)cc1	.	-6.1%	.	.	16.4µM*	.
COC(=O)c1ccccc1N	-13.2%	.	.	.	.	.
SMILES	SMN2 splice enh	ELG1 genotoxic	Rab9 promoter act	NPC1 prom act	ELG1 DNA repair	FLuc modulator
CCN(CC)C(=O)c1ccc(NC(=O)c2cccc(S(=O)(=O)N3CCN(Cc4ccccc4)CC3)c2)cc1	.	5.6%	-20.9%	-14.6%	?	-0.6%
CN1CCc2nc3sc(C#N)c(N)c3c(-c3cccs3)c2C1	29.1%	-4.8%	-1.0%	1.5%	-15.7%	1.6%
O=C(CN1CCCCC1)c1ccccc1F	6.3%	-1.3%	3.6%	-21.7%	-1.2%	3.0%
C[C@@H]1O[C@@H](O[C@H]2C[C@@H](O)[C@]3(CO)[C@H]4[C@H](O)C[C@]5(C)[C@@H](C6=CC(=O)OC6)CC[C@]5(O)[C@@H]4CC[C@]3(O)C2)[C@H](O)[C@H](O)[C@H]1O	-76.4%	-50.3%	-43.6%[46.1 µM]	-36.9%[46.1 µM]	0.164µM*	-0.4%
COC(=O)C1=C(c2ccc3ccccc3c2)C[C@@H]2CC[C@H]1N2C	.	0.3%	-15.4%	3.5%	12.1%	-3.0%
O=C(CN1CCCCC1)c1ccccc1Cl	-7.5%	3.7%	13.5%	3.0%	?	19µM*
C=CC[C@@H](CC(=O)N[C@H](CO)Cc1ccccc1)C(=O)NCCOC(=O)[C@@H](CC=C)Cc1ccc(F)cc1	.	-2.8%	.	.	?	.
CN1CCN(c2ccc(N)c(N3CCN(C)CC3)c2)CC1	5.0%	2.8%	-2.7%	5.5%	-0.5%	-1.3%
N/C(=N\N=C/c1ccc(-c2ccc(O)c(C(=O)O)c2)o1)N[N+](=O)[O-]	1.1%	1.5%	5.9%	-3.7%	-17.0%	26.9µM*
CC1CN(C)C(C)(C)CC1(O)c1ccccc1 (stereo not given)	?	-0.3%	1.2%	-3.1%	6.2%	1.4%
CC1CC(C)C(=O)[C@H](C(O)CC2CC(=O)NC(=O)C2)C1 (stereo not given in full)	-65.5%	.	.	.	.	.
CCOc1ccc(C(=O)Nc2cccc(C(=O)OCc3cc(=O)n4nc(C5CC5)sc4n3)c2)cc1	.	.	.	.	.	1.9µM*
O=C(CNC(=O)OCc1ccccc1)Nc1ccc(Br)cc1C(=O)c1ccccc1Cl	-13.3%	-6.1%	-8.0%	2.2%	?	-0.8%
CN(CC1COc2ccccc2O1)c1nc(-c2cccnc2)nc2ccccc12 (stereo not given)	-7.9%	-2.7%	-3.7%	-2.4%	16.4µM*	3.5%
Cc1onc(-c2ccccc2Cl)c1C(=O)OCC(=O)c1ccc2c(c1)OCCO2	13.1%	-8.9%	6.7%	7.1%	13µM*	4.78µM*
CC(=O)Nc1ccccc1C(=O)OCC(=O)c1ccc2c(c1)OCCO2	.	11.0%	3.55µM*	?	?	0.757µM*
